Experimental data: the supplement of paper PMC7866885, “A novel bicyclic 2,4-diaminopyrimidine inhibitor of Streptococcus suis dihydrofolate reductase” (PeerJ, 2021)
± gives the standard deviation.

Test system: Streptococcus suis P1/7
Test: percent growth relative to DMSO control; higher = less growth inhibition
Conditions: 10 µM; incubation time 18 h
Method: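 CLSI broth microdilution: 5x10^4 CFU of Streptococcus suis (strain P1/7 or HE06) incubated with 10 µM Pathogen Box compound in cation-adjusted Mueller Hinton broth, 37 °C, 5% CO2, 18 h. Growth read as OD600 and expressed as percent of the DMSO-treated control (100%); mean ± SD of three independent experiments.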

SMILES | percent growth [%]
O=C(C1CCCCC1)N1CC(=O)N2CCc3ccccc3C2C1 (stereo not drawn) | 102 ± 18
CC[C@H](CO)NCCN[C@H](CC)CO | 77 ± 21
CCc1ccc([C@@H]2C[C@H](C(F)(F)F)n3ncc(C(=O)NCc4ccc(OC)cc4)c3N2)cc1 | 75.4 ± 5.3
CCOc1ccc2cc(-c3nn(CC4CCN(C)CC4)c4ncnc(N)c34)ccc2c1 | 99.3 ± 11
CC(=O)Nc1ccc(NC(=O)c2cc(-c3cc(Cl)ccc3O)[nH]n2)cc1 | 104 ± 13
CC(C)(C)C(=O)N(CCCCCCN1C[C@H](O)[C@@H](O)[C@H](O)[C@H]1CO)C1CCCCCC1 | 130 ± 56
Cc1cc(C)nc(-n2nc(C)cc2Nc2ccccc2)n1 | 0.0724 ± 0.12
CN1CCN(S(=O)(=O)c2ccc(-c3ccc4c(Nc5ncc(Cl)cn5)ccnc4c3)cc2)CC1 | 103 ± 47
O=S(=O)(c1ccc(Cl)cc1)N1CCN(C(=S)NCc2ccco2)CC1 | 92.6 ± 17
Cc1cc(Nc2ccncc2)n2nc(C)c(-c3ccccc3Cl)c2n1 | 105 ± 37
O=C(NC1CC1)c1ccc(CSCc2ccccc2Cl)o1 | 65.8 ± 24
O=C(Nc1ccccc1)c1ccc(-c2cc3ccncc3cc2OC2CCNCC2)s1 | 72.3 ± 8.4
CCCn1nnc(NC(=O)COc2ccc(C3CCCCC3)cc2)n1 | 85.9 ± 12
O=C(NC1CCN(c2ccnc3ccccc23)C1)c1cccc(C(F)(F)F)c1 (stereo not drawn) | 81.5 ± 25
c1ccc(Oc2ccc(-c3cncc(-c4ccc5[nH]ccc5c4)n3)cc2)cc1 | 83.7 ± 20
O=[N+]([O-])c1cn2c(n1)OC[C@@H](OCc1ccc(OC(F)(F)F)cc1)C2 | 90 ± 13
CC1=Nc2ccc(Cl)cc2C(O)(c2ccc(C)cc2)N1CCN1CCCCC1 (stereo not drawn) | 91 ± 28

SMILES | percent growth [%]
O=C(NC1CC1)c1ccc(N2CCOc3ccc(Cl)cc32)s1 | 85.5 ± 14
CC(C)(C)n1nc(Cc2cccc3ccccc23)c2c(N)ncnc21 | 87.7 ± 16
O=C(c1cc2ccccc2o1)N1CCN(Cc2ccc3c(c2)OCO3)CC1 | 102 ± 20
O=C(Nc1ccccc1-c1nc2c(C(=O)O)cccc2o1)c1ccccc1 | 68.3 ± 5.7
CCN(CC)CCCCCCNc1cc(OC)cc2c(C)ccnc12 | 83.2 ± 15
c1cncc(NCc2ccc(-c3cc4ccncc4cc3OC3CCNCC3)s2)c1 | 66.3 ± 22
O=C(Nc1nnc(-c2ccc(Cl)s2)o1)c1ccc(Cl)s1 | 3.26 ± 4.9
CC(=O)N1CCc2cc3nc(C)cc(C)c3cc21 | 91.7 ± 27
O=C(C1CCN(c2nnc(-n3cccc3)s2)CC1)N1CCC(Cc2ccccc2)CC1 | 100 ± 41
Cc1cccnc1NC(=O)c1cccc(OCc2c(C)noc2C)c1 | 96.3 ± 39
Clc1ccc(Cl)c(CO[C@H]2CCCC[C@@H]2n2ccnc2)c1 | 20.8 ± 36
Cc1ccc(S(=O)(=O)N2CCN(C(=O)c3cc(-c4ccccc4)[nH]n3)CC2)cc1 | 83.1 ± 19
CNC(=O)CNc1nc(-c2ccccn2)nc2scc(-c3ccccc3)c12 | 43 ± 38
O=C(COc1cccc(F)c1)Nc1nc(-c2ccccn2)cs1 | 3.07 ± 5.3
Nc1ncc(Br)cc1-c1nc2cc(Cl)cnc2[nH]1 | 100 ± 9.8
Cc1ccc(-c2nc(CN(Cc3ccccn3)C(C)C)cs2)o1 | 19.4 ± 34
